Measured values published in PubChem BioAssay (EPA / NIEHS).
“And” between values parts separate entries of the source, which are not always exact repeats. Identical values can stand only once. Results filed as inconclusive are left out. A structure can be active in one record and inactive in another. The source made the active and inactive calls. How the source made its calls, unless noted: active means hit-call score of the fitted dose curve at least 0.9, where 1 is the maximum; inconclusive means response in the unintended direction; inactive means score below 0.9.

Legend:
[1] = molecular target: human Retinoic Acid Receptor beta (RARb), RARB (gene 5915) (UniProt P10826); assay: ATG_RARb_TRANS: Attagene TRANS-FACTORIAL HepG2 Assay for human Retinoic Acid Receptor beta (AID 2283004)
Sequence of human Retinoic Acid Receptor beta (RARb), RARB (gene 5915) (P10826 whole entry, looked up, the tested form may be a part): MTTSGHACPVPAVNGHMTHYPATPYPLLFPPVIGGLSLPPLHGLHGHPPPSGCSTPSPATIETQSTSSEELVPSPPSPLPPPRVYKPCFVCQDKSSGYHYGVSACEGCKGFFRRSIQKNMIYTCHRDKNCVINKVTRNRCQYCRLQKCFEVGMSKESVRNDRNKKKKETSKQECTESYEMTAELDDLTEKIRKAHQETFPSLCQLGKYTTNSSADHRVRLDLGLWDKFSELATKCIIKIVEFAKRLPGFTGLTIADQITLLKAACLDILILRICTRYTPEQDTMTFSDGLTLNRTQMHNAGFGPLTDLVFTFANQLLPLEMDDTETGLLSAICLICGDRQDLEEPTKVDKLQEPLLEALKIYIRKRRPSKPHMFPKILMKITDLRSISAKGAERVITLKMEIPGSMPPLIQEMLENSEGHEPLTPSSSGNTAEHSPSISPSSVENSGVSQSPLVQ
Method in brief: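 Fluorescent capillary-electrophoresis detection of GAL4-UAS reporter mRNA defines the endpoint, with induction over DMSO-treated wells scored as activity. Transiently transfected human hepatoma HepG2 cells expressing exogenous NR–Gal4 proteins are exposed to test chemicals for 24 h.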

[2] = molecular target: human Retinoic Acid Receptor gamma (RARg), RARG (gene 5916) (UniProt P13631); assay: ATG_RARg_TRANS: Attagene TRANS-FACTORIAL HepG2 Assay for human Retinoic Acid Receptor gamma (RARg) (AID 2283009)
Sequence of human Retinoic Acid Receptor gamma (RARg), RARG (gene 5916) (P13631 whole entry, looked up, the tested form may be a part): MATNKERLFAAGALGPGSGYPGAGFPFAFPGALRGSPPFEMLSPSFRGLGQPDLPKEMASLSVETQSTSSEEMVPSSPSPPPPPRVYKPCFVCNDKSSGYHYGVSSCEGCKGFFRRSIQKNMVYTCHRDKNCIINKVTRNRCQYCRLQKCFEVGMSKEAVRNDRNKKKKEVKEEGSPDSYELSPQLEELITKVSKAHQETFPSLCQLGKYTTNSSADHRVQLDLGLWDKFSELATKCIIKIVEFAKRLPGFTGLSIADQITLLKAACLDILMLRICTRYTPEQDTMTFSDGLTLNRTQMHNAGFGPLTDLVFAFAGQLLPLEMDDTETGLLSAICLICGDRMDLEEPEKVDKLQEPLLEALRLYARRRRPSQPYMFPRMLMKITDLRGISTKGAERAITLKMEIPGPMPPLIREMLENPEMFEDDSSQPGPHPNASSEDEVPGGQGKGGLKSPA
Method in brief: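 Readout: reporter transcript levels via RT-PCR, 6-FAM primer-extension labelling, HpaI digestion and capillary electrophoresis. Cells: HepG2 carrying transfected RARg-GAL4 chimera plus UAS reporter set. Dosing 24 h; DMSO negative control.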

[3] = CEETOX_H295R_MTT_cell_viability: Viability Assessment in the CeeTox HT-H295R MTT Assay (AID 2283718; active means hit-call score of the fitted dose curve at least 0.9, where 1 is the maximum; inactive means score below 0.9)
Method in brief: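 MTT reduction (0.5 mg/ml, 4 h at 37 C; absorbance at 570 and 650 nm) gave viability as background-corrected percent change versus controls. H295R cells had 48 h forskolin (10 uM) prestimulation, then 48 h chemical exposure at 0.1% DMSO.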

[4] = read-out: Vascular cell adhesion molecule 1 (VCAM1), VCAM1 (gene 7412); assay: BSK_MyoF_VCAM1: BioMAP Diversity Plus: MyoF Assay for Vascular cell adhesion molecule 1 (VCAM1) Biomarker Activity (AID 2284231; active means hit-call score of the fitted dose curve at least 0.9, where 1 is the maximum; inactive means score below 0.9); conditions: primary human lung fibroblasts
Method in brief: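 VCAM-1 levels, lung fibroblasts, ELISA, 24 h exposure, increase scored relative to DMSO.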

[5] = read-out: Actin alpha 1 (ACTA1), ACTA1 (gene 58); assay: BSK_MyoF_ACTA1: BioMAP Diversity Plus: MyoF Assay for Actin alpha 1 (ACTA1) Biomarker Activity (AID 2284244; active means hit-call score of the fitted dose curve at least 0.9, where 1 is the maximum; inactive means score below 0.9); conditions: primary human lung fibroblasts
Method in brief: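 ELISA read-out of a-SMA in primary human lung fibroblast cultures, 24 h post-dosing. Activity scored in the positive direction versus DMSO baseline.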

[6] = read-out: Plasminogen activator inhibitor-1 (PAI1), SERPINE1 (gene 5054); assay: BSK_MyoF_PAI1: BioMAP Diversity Plus: MyoF Assay for Plasminogen activator inhibitor-1 (PAI1) Biomarker Activity (AID 2284256; active means hit-call score of the fitted dose curve at least 0.9, where 1 is the maximum; inactive means score below 0.9;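 on outcome: PAI-1 protein level measured by ELISA in fibroblast cultures; PAI-1 read 24 h after compound addition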); conditions: primary human lung fibroblasts
Method in brief: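 In this multiplexed primary-cell system, fibroblasts from human lung received compound for 24 h before ELISA detection of PAI-1; overt toxicity was checked by SRB (0.1%, TCA-fixed, 560 nm) in parallel wells.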

[7] = read-out: Interleukin-8 (IL8), CXCL8 (gene 3576); assay: BSK_MyoF_IL8: BioMAP Diversity Plus: MyoF Assay for Interleukin-8 (IL8) Biomarker Activity (AID 2284261; active means hit-call score of the fitted dose curve at least 0.9, where 1 is the maximum; inactive means score below 0.9); conditions: primary human lung fibroblasts
Method in brief: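 DMSO-normalised, upward-fitted IL-8 ELISA signal; human lung fibroblasts, 24 h chemical treatment.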

[8] = BSK_MyoF_SRB: Viability Assessment in the BioMAP Diversity Plus: MyoF Assay (AID 2284267; active means hit-call score of the fitted dose curve at least 0.9, where 1 is the maximum; inactive means score below 0.9;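 further: total protein by SRB absorbance in parallel cultures as cytotoxicity measure; cells assessed 24 h after compound addition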); conditions: primary human lung fibroblasts
Method in brief: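 Lung fibroblast cultures, 24 h post-dose; fix 10% TCA, stain 0.1% SRB, read 560 nm. Signal = total protein as cytotoxicity measure; fitted relative to DMSO negative control.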

[9] = molecular target: Glucocorticoid receptor (Homo sapiens) (UniProt P04150); assay: ATG_GR_TRANS: Attagene TRANS-FACTORIAL HepG2 Assay for human Glucocorticoid Receptor (GR) (AID 2282978); conditions: HepG2 Attagene TRANS GR reporter, mRNA transcription;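 further: activators score as hits since higher reporter transcript over DMSO is fitted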
Sequence of Glucocorticoid receptor (Homo sapiens) (P04150 whole entry, looked up): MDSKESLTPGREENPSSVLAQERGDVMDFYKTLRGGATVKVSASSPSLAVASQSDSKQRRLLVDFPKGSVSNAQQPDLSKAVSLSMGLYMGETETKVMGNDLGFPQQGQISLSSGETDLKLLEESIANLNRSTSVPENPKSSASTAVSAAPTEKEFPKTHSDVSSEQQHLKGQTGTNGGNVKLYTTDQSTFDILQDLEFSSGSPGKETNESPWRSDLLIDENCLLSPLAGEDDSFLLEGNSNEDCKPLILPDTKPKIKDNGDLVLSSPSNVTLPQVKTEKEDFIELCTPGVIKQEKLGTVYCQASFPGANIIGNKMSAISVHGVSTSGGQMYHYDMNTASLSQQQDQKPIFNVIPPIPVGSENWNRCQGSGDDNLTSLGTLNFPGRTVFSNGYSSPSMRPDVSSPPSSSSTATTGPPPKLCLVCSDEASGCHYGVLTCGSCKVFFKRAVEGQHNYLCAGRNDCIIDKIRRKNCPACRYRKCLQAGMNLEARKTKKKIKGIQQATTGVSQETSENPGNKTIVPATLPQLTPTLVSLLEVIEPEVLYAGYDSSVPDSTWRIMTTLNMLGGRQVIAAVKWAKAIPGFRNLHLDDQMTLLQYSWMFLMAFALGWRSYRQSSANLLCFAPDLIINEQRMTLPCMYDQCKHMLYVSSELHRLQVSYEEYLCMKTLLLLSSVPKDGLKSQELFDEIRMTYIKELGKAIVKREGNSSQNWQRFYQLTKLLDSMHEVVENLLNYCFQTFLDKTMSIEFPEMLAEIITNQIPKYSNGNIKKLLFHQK
Method in brief: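 Multiplexed TRANS reporter system, HepG2; 24 h exposure; RNA → oligo(dT) RT → reporter-specific PCR → 6-FAM primer extension → HpaI cut → CE fluorescence. Gain-of-signal vs DMSO.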

[10] = molecular target: Estrogen receptor (Homo sapiens) (UniProt P03372); assay: ATG_ERa_TRANS: Attagene TRANS-FACTORIAL HepG2 Assay for human Estrogen Receptor alpha (ERa) (AID 2282970); conditions: HepG2 Attagene TRANS ERa GAL4 reporter, mRNA
Sequence of Estrogen receptor (Homo sapiens) (P03372 whole entry, looked up, the tested form may be a part): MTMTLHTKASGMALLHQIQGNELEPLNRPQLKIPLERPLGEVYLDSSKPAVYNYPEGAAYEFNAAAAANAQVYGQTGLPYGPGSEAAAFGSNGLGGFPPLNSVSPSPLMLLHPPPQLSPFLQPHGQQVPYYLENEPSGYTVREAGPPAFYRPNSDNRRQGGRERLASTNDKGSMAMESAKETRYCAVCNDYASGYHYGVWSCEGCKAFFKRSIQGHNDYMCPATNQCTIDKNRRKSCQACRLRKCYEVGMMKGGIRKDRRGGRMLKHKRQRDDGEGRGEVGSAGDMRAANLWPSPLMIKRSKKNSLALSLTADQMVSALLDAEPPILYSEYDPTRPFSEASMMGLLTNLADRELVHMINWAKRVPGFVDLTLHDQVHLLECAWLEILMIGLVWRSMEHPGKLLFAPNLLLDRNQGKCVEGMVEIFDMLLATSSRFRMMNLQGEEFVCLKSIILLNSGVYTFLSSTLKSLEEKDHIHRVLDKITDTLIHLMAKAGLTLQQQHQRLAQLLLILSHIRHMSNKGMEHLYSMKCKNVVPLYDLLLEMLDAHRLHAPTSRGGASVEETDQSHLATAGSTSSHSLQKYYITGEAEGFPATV
Method in brief: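 Signal derives from fluorescence of labelled reporter PCR fragments separated by capillary electrophoresis. HepG2 cells transiently carrying multiple GAL4-UAS reporter units were treated 24 hours, and induction above DMSO baseline was fitted as activity.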

[11] = tested on: Thyroperoxidase (TPO), gene 54314; assay: CCTE_Simmons_AUR_rTPO: CCTE's Amplex UltraRed Assay for Thyroperoxidase (TPO) Inhibition, Simmons Lab (AID 2283662);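 further: potency for loss of signal meaning inhibition of peroxidase activity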
Method in brief: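 Rat thyroid microsomal TPO + 25 uM AUR in 200 mM K phosphate; cpd 5 nM–87.5 uM [final], 8 conc, 0.5% DMSO; 300 uM H2O2 starts rxn; 37C dark 30 min; endpoint FI 544/590 nm; n=3.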

[12] = molecular target: Luciferin 4-monooxygenase (Photinus pyralis) (UniProt P08659); assay: CCTE_Simmons_QuantiLum_inhib_2: CCTE's Firefly Luciferase Inhibition Assay, Simmons Lab (AID 2283767)
Sequence of Luciferin 4-monooxygenase (Photinus pyralis) (P08659 whole entry, looked up): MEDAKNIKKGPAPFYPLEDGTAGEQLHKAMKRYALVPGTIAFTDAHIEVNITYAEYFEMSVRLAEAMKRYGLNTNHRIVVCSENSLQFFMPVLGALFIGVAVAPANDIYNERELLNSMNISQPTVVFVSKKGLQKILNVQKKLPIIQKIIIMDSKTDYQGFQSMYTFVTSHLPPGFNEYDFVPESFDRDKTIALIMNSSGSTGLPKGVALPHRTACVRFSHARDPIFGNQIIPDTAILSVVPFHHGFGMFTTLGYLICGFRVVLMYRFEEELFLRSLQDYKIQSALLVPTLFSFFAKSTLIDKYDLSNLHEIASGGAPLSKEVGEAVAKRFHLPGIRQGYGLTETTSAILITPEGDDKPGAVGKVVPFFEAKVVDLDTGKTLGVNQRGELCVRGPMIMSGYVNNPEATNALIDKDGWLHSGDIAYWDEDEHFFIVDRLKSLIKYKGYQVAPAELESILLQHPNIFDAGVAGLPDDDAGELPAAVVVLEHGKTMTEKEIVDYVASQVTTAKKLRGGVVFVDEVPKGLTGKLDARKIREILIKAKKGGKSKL
Method in brief: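 Cell-free QuantiLum luciferase, 5 ng/well; compounds 5 nM–87.5 uM final, 8 conc, 0.5% DMSO; 30 min, 37C, dark. Detection reagent (150 uM D-luciferin, 147 uM dATP, CoA, DTT, pH 7.8 final) injected per well, kinetic luminescence. Triplicate biological replicates.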

[13] = molecular target: Retinoic acid receptor alpha (Homo sapiens) (UniProt P10276); assay: ATG_RARa_TRANS: Attagene TRANS-FACTORIAL HepG2 Assay for human Retinoic Acid Receptor alpha (RARa) (AID 2283005)
Sequence of Retinoic acid receptor alpha (Homo sapiens) (P10276 whole entry, looked up, the tested form may be a part): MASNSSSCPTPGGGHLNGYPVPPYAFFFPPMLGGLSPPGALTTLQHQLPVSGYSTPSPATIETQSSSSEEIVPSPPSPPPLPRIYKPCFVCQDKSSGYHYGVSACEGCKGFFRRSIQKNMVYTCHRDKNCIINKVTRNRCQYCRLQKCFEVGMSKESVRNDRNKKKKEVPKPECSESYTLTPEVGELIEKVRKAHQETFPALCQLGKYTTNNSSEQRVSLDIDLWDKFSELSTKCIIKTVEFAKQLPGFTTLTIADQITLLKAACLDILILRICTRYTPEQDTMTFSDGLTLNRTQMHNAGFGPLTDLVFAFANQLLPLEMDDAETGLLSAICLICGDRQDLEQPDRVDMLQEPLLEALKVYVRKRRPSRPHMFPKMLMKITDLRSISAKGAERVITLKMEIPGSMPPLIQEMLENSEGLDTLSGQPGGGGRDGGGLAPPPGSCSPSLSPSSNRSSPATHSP
Method in brief: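 Reporter transcripts, measured by RT-PCR with fluorescent labeling and capillary electrophoresis after 24 h dosing, reflect activity of an exogenous human RARa–GAL4 fusion in transiently transfected HepG2. Fitted for increase relative to DMSO.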

[14] = molecular target: Nuclear receptor subfamily 1 group I member 2 (Homo sapiens) (UniProt O75469); assay: NVS_NR_hPXR: NovaScreen (NVS) Nuclear Receptor Binding Assay for human Pregnane X Receptor (PXR) (AID 2283365);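 further: a drop in FRET signal versus DMSO baseline means the compound binds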
Sequence of Nuclear receptor subfamily 1 group I member 2 (Homo sapiens) (O75469 whole entry, looked up): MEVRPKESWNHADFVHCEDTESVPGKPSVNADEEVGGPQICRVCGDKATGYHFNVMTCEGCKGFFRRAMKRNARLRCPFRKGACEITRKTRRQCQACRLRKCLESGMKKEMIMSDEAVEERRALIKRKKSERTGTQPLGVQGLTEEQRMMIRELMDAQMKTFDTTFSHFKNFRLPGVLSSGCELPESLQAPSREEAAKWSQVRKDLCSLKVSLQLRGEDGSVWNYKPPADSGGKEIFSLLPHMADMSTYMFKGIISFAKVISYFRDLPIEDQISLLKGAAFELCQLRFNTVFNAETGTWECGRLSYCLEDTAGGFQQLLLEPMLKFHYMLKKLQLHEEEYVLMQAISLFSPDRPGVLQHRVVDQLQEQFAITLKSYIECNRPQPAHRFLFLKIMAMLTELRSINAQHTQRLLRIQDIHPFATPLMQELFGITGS
Method in brief: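 Read-out: TR-FRET, human PXR, 2 h post-dosing, cell-free. Loss of signal vs DMSO taken as binding activity; 25 uM primary, concentration series secondary.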

[15] = molecular target: Bile acid receptor (Homo sapiens) (UniProt Q96RI1); assay: OT_FXR_FXRSRC1_1440: Odyssey Thera (OT) 24-hour HEK293T Protein-Complementation Assay for Farnesoid X receptor/SRC-1 Co-activator (AID 2283384)
Method in brief: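 Fluorescence readout, 24 h post-dose, HEK293T; FXR and SRC-1 fused to complementary reporter fragments, association reconstitutes signal. Positive-direction fit vs DMSO baseline.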

[16] = CCTE_Simmons_CellTiterGLO_HEK293T: Viability Assessment in CCTE's Assays for Thyroperoxidase (TPO) Inhibition, Simmons Lab (AID 2283665)
Method in brief: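 Luminescent ATP readout (CellTiter-Glo, 20 min at room temperature) after 24 hr exposure of HEK293T cells to 5 nM–87.5 uM final compound; signal loss relative to DMSO vehicle indicated cytotoxicity; dichlone titrated as positive control.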

[17] = molecular target: Androgen receptor (Homo sapiens) (UniProt P10275); assay: ATG_AR_TRANS: Attagene TRANS-FACTORIAL HepG2 Assay for human Androgen Receptor (AR) (AID 2282973); conditions: HepG2 Attagene TRANS-FACTORIAL AR reporter transcription
Sequence of Androgen receptor (Homo sapiens) (P10275 whole entry, looked up, the tested form may be a part): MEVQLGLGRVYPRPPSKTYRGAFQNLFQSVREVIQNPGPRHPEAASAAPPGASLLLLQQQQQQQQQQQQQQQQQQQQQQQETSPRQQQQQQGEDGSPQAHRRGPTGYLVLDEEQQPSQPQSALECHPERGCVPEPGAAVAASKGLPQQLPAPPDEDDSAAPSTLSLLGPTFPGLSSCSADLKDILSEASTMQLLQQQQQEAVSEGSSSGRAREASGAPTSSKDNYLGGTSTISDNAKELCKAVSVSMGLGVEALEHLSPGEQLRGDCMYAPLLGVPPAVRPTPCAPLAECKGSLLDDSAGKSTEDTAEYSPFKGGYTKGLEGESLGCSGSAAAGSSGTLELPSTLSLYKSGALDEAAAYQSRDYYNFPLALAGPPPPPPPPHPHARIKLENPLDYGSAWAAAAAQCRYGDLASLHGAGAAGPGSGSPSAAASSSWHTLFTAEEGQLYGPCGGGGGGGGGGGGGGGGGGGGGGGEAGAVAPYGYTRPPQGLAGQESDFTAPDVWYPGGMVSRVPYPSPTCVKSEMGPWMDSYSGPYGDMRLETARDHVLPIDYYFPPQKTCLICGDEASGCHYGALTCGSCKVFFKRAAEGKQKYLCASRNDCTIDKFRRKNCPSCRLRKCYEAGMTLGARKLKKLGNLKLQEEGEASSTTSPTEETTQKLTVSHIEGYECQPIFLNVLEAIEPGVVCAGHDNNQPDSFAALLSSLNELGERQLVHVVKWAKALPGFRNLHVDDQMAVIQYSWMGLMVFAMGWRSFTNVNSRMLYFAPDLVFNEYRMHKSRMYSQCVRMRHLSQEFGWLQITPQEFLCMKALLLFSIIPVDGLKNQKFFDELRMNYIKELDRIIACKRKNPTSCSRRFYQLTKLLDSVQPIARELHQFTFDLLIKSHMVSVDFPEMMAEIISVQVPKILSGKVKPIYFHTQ
Method in brief: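 Chimeric nuclear receptor–Gal4 activity was assessed in human HepG2 hepatocytes after 24 h chemical dosing. Induced reporter mRNA was detected via labelled RT-PCR fragments on capillary electrophoresis, and gain of signal was analysed against DMSO.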

[18] = CCTE_Deisenroth_AIME_384WELL_CTox_Inactive: Cytotoxicity Assessment (CTOX) in CCTE's 384-well Estrogen Receptor Transactivation Assay without AIME metabolic competence (metabolism negative), Deisenroth Lab (AID 2284039);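 further: cell viability via live-cell protease substrate cleaved to fluorescent probe; cells exposed 24 h to medium preincubated 2 h with alginate-water beads without S9; loss of fluorescence signal means loss of viability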
Method in brief: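 VM7Luc4E2 human breast cells received conditioned medium from a 2 h incubation of chemical with alginate-water microspheres (no S9), then were exposed 24 h. Viability was read as protease-substrate cleavage to a fluorescent probe; loss of signal was fitted bidirectionally over 0.002–200 uM.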

[19] = molecular target: rat Thyrotropin Releasing Hormone Receptor (TRH), Trhr (gene 25570) (UniProt Q01717); assay: NVS_GPCR_rTRH: NovaScreen (NVS) G Protein-Coupled Receptor Assay for rat Thyrotropin Releasing Hormone Receptor (TRH) (AID 2283329);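 further: hit means lower bound tracer signal versus DMSO baseline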
Method in brief: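 Cell-free radioligand binding on rat forebrain membranes; bound tracer measured by filter-based scintillation counting 4 hours after dosing. Loss of signal versus DMSO baseline indicates displacement; primary screen at 25 uM in duplicate, actives then run in concentration series.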

[20] = molecular target: human Peripheral-type Benzodiazepine Receptor (PBR), TSPO (gene 706) (UniProt P30536); assay: NVS_MP_hPBR: NovaScreen (NVS) Membrane Protein Assay for human Peripheral-type Benzodiazepine Receptor (PBR) (AID 2283331);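 further: hits reduce radioligand binding relative to DMSO baseline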
Sequence of human Peripheral-type Benzodiazepine Receptor (PBR), TSPO (gene 706) (P30536 whole entry, looked up): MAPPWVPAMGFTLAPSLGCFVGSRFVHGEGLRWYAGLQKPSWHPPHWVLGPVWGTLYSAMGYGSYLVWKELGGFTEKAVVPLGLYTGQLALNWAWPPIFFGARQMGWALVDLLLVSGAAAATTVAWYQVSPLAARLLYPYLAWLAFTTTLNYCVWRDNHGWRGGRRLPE
Method in brief: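 Cell-free binding to human colonic membrane preparations measured by filter-based scintillation counting after 1 h. Compounds first run at 25 uM in duplicate, then concentration series for actives; signal loss against DMSO baseline.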

Oc1cc(Cl)ccc1Cl
outcome [1]: inactive
outcome [2]: inactive
outcome [3]: inactive
outcome [4]: inactive
outcome [5]: inactive
AC50 [6]: 0.245 µM (active)
outcome [7]: inactive
outcome [8]: inactive

N#Cc1cccc(C#N)c1
outcome [9]: inactive

CCC(Br)(CC)C(=O)NC(N)=O
outcome [1]: inactive

c1ccc(P(c2ccccc2)c2ccccc2)cc1
AC50 [10]: 15.2 µM (active)
AC50 [11]: 40.2 µM (active)
outcome [12]: inactive

O=C(NC(=O)c1c(F)cccc1F)Nc1ccc(Oc2ccc(C(F)(F)F)cc2Cl)cc1F
outcome [1]: inactive
outcome [13]: inactive
outcome [2]: inactive
outcome [14]: inactive
AC50 [15]: 40.8 µM (active)
outcome [3]: inactive

O=C(O)CCCc1ccc(N(CCCl)CCCl)cc1
outcome [10]: inactive
AC50 [4]: 24.4 µM (active) and 30.1 µM (active)
outcome [5]: inactive
AC50 [6]: 0.016 µM (active)
outcome [6]: inactive
outcome [7]: inactive
outcome [8]: inactive

C=CCc1ccc(OC(=O)Cc2ccccc2)c(OC)c1
outcome [9]: inactive

CN1C(=O)CCS(=O)(=O)C1c1ccc(Cl)cc1 (configuration not stated)
outcome [1]: inactive
outcome [2]: inactive

CC(C)(O)C#N
outcome [1]: inactive
outcome [13]: inactive
outcome [2]: inactive
outcome [15]: inactive
AC50 [11]: 36.7 µM (active)
outcome [16]: inactive
outcome [12]: inactive

CN1C[C@H](C(=O)N[C@]2(C)O[C@@]3(O)[C@@H]4CCCN4C(=O)[C@H](Cc4ccccc4)N3C2=O)C=C2c3cccc4[nH]cc(c34)C[C@H]21
outcome [9]: inactive

SCc1ccco1
AC50 [10]: 54.1 µM (active)
outcome [17]: inactive

CN(C)N
outcome [17]: inactive
outcome [18]: inactive

Oc1ccc(Cl)cc1
outcome [1]: inactive
outcome [19]: inactive
AC50 [20]: 12.3 µM (active)
outcome [14]: inactive

CCOC(=O)NC(=S)Nc1ccccc1NC(=S)NC(=O)OCC
outcome [1]: inactive
AC50 [14]: 6.55 µM (active)
AC50 [11]: 16 µM (active)
outcome [12]: inactive

Nc1c(Cl)c(Cl)c(Cl)c(Cl)c1Cl
outcome [17]: inactive
outcome [1]: inactive
outcome [13]: inactive
outcome [2]: inactive

CCOP(O)OCC
outcome [18]: inactive

CCc1cccc(C)c1N(C(=O)CCl)[C@@H](C)COC
outcome [1]: inactive
AC50 [20]: 2.89 µM (active)
AC50 [14]: 5.91 µM (active)

N#Cc1cc(I)c(O)c(I)c1
outcome [17]: inactive
outcome [9]: inactive
outcome [1]: inactive
outcome [13]: inactive
outcome [2]: inactive

CN(N=O)c1ccccc1
outcome [10]: inactive

CCCC=NO
outcome [10]: inactive
outcome [9]: inactive
outcome [19]: inactive

O=c1[nH]c(Cl)c(Cl)cc1Cl
outcome [17]: inactive
outcome [4]: inactive
outcome [5]: inactive
outcome [6]: inactive
outcome [7]: inactive
outcome [8]: inactive
